Data: PubChem BioAssay AID1159580 (chemical genetic matrix, 2015)
Where “and” joins values, the source holds several entries; their conditions need not be identical. Identical values can stand only once. About 2,000 (36%) of roughly 5,500 compounds were called active. Not shown: some 18% with an inconclusive outcome. No stated cut-off is given here; in the data, active means normalized growth mostly below about 0.91 (no sharp cut-off); inconclusive means no clear call, values can overlap the other calls; inactive means mostly above about 0.92. Some of the results follow.

Experiment: chemical genetic growth profiling, strain panel (AID 1159580);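 further: tested at 20 µM; growth read once vehicle control cultures reached saturation at 30 °C; 1 = growth at the plate median or of vehicle wells; lower values mean less growth of the strain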
Settings: S. cerevisiae deletion strains, growth OD

Measured: normalized growth

O=C(Nc1ccccc1)Nc1ccccc1
active: locus YDL074C, strain BRE1, hits give low values 1.28 [resistant] | locus YIL073C, strain SPO22, hits give low values 1.38 [resistant]
inactive: locus YAL021C, strain ccr4, hits give low values 0.977 | locus YAL026C, strain drs2, hits give low values 0.951 | locus YAL030W, strain snc1, hits give low values 0.992 | locus YBL061C, strain skt5, hits give low values 0.967 | locus YBR009C, strain hhf1, hits give low values 0.957 | locus YBR021W, strain FUR4, hits give low values 0.935 | locus YBR023C, strain chs3, hits give low values 0.954 | locus YBR171W, strain sec66, hits give low values 0.954 | locus YBR229C, strain ROT2, hits give low values 1 | locus YBR231C, strain swc5, hits give low values 0.942 | locus YBR279W, strain paf1, hits give low values 0.973 | locus YCL011C, strain gbp2, hits give low values 0.93 | locus YCL016C, strain dcc1, hits give low values 0.943 | locus YCL029C, strain bik1, hits give low values 1.02 | locus YCL069W, strain vba3, hits give low values 0.983 | locus YCR088W, strain abp1, hits give low values 0.971 | locus YDL005C, strain med2, hits give low values 0.956 | locus YDL035C, strain GPR1, hits give low values 1.1 | locus YDL040C, strain nat1, hits give low values 0.978 | locus YDL101C, strain DUN1, hits give low values 0.998 | locus YDL185W, strain tfp1, hits give low values 0.99 | locus YDL192W, strain arf1, hits give low values 0.978 | locus YDR001C, strain nth1, hits give low values 0.968 | locus YDR069C, strain doa4, hits give low values 0.964 | locus YDR101C, strain arx1, hits give low values 0.983 | locus YDR137W, strain rgp1, hits give low values 0.955 | locus YDR150W, strain NUM1, hits give low values 1.03 | locus YDR159W, strain sac3, hits give low values 1.04 | locus YDR162C, strain NBP2, hits give low values 1.1 | locus YDR195W, strain ref2 0.991 | locus YDR297W, strain sur2, hits give low values 0.969 | locus YDR318W, strain mcm21, hits give low values 0.989 | locus YDR334W, strain swr1, hits give low values 0.959 | locus YDR335W, strain msn5, hits give low values 0.952 | locus YDR388W, hits give low values 0.991 | locus YDR392W, strain spt3, hits give low values 0.932 | locus YDR502C, strain sam2, hits give low values 0.977 | locus YEL003W, strain gim4, hits give low values 0.977 | locus YEL037C, strain rad23, hits give low values 0.97 | locus YEL061C, strain CIN8 (second series), hits give low values 0.97 | locus YER015W, strain faa2, hits give low values 0.957 | locus YER016W, strain bim1, hits give low values 0.962 | locus YER110C, hits give low values 0.967 | locus YER111C, strain swi4, hits give low values 0.974 | locus YER155C, strain BEM2 (second series), hits give low values 0.978 | locus YER155C, strain BEM2, hits give low values 1.01 | locus YER167W, strain BCK2, hits give low values 1 | locus YFR010W, strain ubp6, hits give low values 0.987 | locus YGL078C, strain dbp3, hits give low values 0.98 | locus YGL086W, strain mad1, hits give low values 0.977 | locus YGL167C, strain pmr1, hits give low values 0.972 | locus YGL173C, strain kem1, hits give low values 0.97 | locus YGL227W, strain vid30, hits give low values 0.967 | locus YGL240W, strain doc1, hits give low values 0.915 | locus YGL248W, strain PDE1, hits give low values 1.08 | locus YGL253W, strain hxk2, hits give low values 0.924 | locus YGR078C, strain PAC10, hits give low values 1.07 | locus YGR135W, strain pre9, hits give low values 0.985 | locus YGR252W, strain gcn5, hits give low values 0.91 | locus YHR013C, strain ard1, hits give low values 0.945 | locus YHR027C, strain rpn1, hits give low values 0.967 | locus YHR030C, strain SLT2, hits give low values 1.01 and 1.02 | locus YHR079C, strain IRE1 (second series), hits give low values 0.995 | locus YHR079C, strain IRE1, hits give low values 1 | locus YHR094C, strain hxt1, hits give low values 0.975 | locus YHR129C, strain ARP1, hits give low values 0.997 | locus YHR142W, strain chs7, hits give low values 0.887 | locus YHR200W, strain rpn10, hits give low values 0.997 | locus YIL066C, strain RNR3, hits give low values 0.996 | locus YIL125W, strain kgd1, hits give low values 0.977 | locus YIR030C, strain dcg1, hits give low values 0.975 | locus YJL092W, strain hpr5, hits give low values 0.969 | locus YJL095W, strain BCK1 (second series), hits give low values 0.991 | locus YJL095W, strain BCK1, hits give low values 1.09 and 1 | locus YJL115W, strain asf1, hits give low values 0.932 | locus YJL129C, strain trk1, hits give low values 0.998 | locus YJL134W, strain LCB3, hits give low values 1 | locus YJL154C, strain vps35, hits give low values 0.965 | locus YJL164C, strain tpk1, hits give low values 0.961 | locus YJL166W, strain qcr8, hits give low values 0.952 | locus YJL168C, strain set2, hits give low values 0.98 | locus YJL187C, strain SWE1 (second series), hits give low values 0.99 | locus YJR066W, strain TOR1, hits give low values 0.95
